What all share (test): NCI-60 one-dose screen, 48 h (100 = growth as untreated, 0 = no growth, -100 = all killed)
Common to all, as to conditions: 10 µM unless noted

The test system of test [1] is SR leukemia.
The test system of test [2] is RPMI-8226 leukemia.
Test [3] has as its system OVCAR-8 ovarian.
Test [4] deals with OVCAR-5 ovarian.
The test system of test [5] is OVCAR-4 ovarian.
Test [6] has as its system SK-OV-3 ovarian.
Test [7] has as its system IGROV1 ovarian.
The subject of test [8] is OVCAR-3 ovarian.
The test system of test [9] is HS 578T breast.
The subject of test [10] is NCI/ADR-RES ovarian.

Structures are written as SMILES. This is part of a sample that, as a whole, favours compounds with a hit. Of some 83,000 tested, about 20% had one in any assay.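 The endpoint reported here, percent growth, reads 100 for growth as untreated, 0 for no net growth and -100 for all cells dead.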 Unmarked numbers belong to inactive results. Activity calls are given as the source filed them. Rule for the calls: active = growth percent below 10; inactive = the rest.

For `CC(C)CNc1nc(N=[N+]=[N-])nc(NCC(C)C)n1`, the growth in [1] is -7.86% [100 µM] (active); in test [2] it was 33.1% [100 µM]; in test [3], 57.3% [100 µM]; in test [4], 75% [100 µM]; in test [5] it was 52.7% [100 µM]; in test [6], 83.7% [100 µM]. Further, the growth in test [7] was 70.9% [100 µM]; in test [8] it was 60.1% [100 µM]; in test [9], 61.1% [100 µM]; in test [10], 54.1% [100 µM].

For the compound `CC(=O)c1ccccc1NC(=O)C(C)(c1ccccc1)c1ccccc1`, the growth in test [1] was 65.9%; in [2], 57.3%; in [3], 90.2%; in [4], 91.3%; in test [5] it was 97.9%; in test [6] it was 103%. In addition, the growth in test [7] is 101%; in test [8] it was 103%; in test [9], 34.3%; in test [10], 63.8%.

As to `CC(NC(N)=S)c1ccccc1` (stereo not given), the growth in test [1] was 100%; in test [2], 116%; in [3], 106%; in test [4] it was 97.5%; in test [5], 106%; in test [6], 99.3%. For the same compound, the growth in test [7] was 110%; in test [8], 111%; in [9], 98.9%; in [10] it was 106%.

Regarding `O=c1sc2ncnc3ncn1c32`, the growth in test [1] was 33.2%; in [2] it was 25.6%; in test [3], 78.3%; in test [4], 65.3%; in test [5], 48.7%; in test [6], 22.8%. Further, the growth in [7] was 96%; in [8] it was 17.6%; in [9], 72.7%; in test [10], 70.1%.

Consider `N#Cc1c(-c2ccccc2)cc(-c2ccccc2)n(CCC(=O)O)c1=O`, for which the growth is 19.8% in test [1]; 50.3% in test [2]; 50.3% in test [3]; 94.2% in test [4]; 90.8% in [5]; 92% in test [6]. Besides, the growth in [7] was 50.2%; in [8], 14.8%; in [9], 58.2%; in test [10], 33.7%.

As for `c1ccc(-c2nc(Nc3nccnn3)c3ccccc3n2)cc1`, the growth in test [1] is 91.6%; in test [2], 98.4%; in test [3], 95.3%; in test [4], 97.1%; in test [5], 122%; in [6], 115%. Further, the growth is 92.2% in [7], 100% in [8], 98.8% in [9] and 98.8% in test [10].

For `CCOC(=O)CCN(c1c(Cl)ssc1=O)C(C)C`, the growth was 134% in test [1]; 105% in test [2]; 97.2% in test [3]; 87.2% in [4]; 106% in test [5]; 116% in test [6]. The growth in test [7] is -5.46% (active); in test [8], 128%; in test [9] it was 103%; in test [10], 105%.

Turning to `CSc1nc(Nc2ccc(S(=O)(=O)Nc3ccon3)cc2)c(C#N)c(-c2ccc(Cl)cc2)n1`, the growth was -37.8% (active) in test [1]; 71.3% in test [2]; 95.7% in test [3]; 106% in [4]; 113% in test [5]; 108% in [6]. The growth in [7] was 96.6%; in test [8], 122%; in test [9], 106%; in test [10], 102%.

As for `CC12CCC3C(=CCc4cc(O)ccc43)C1CCC2=O` (stereo not given), the growth in test [1] is 97.6%; in test [2], 87.8%; in test [3] it was 101%; in [4], 102%; in test [5], 107%; in [6] it was 115%. Further, the growth in test [7] is 107%; in [8], 111%; in [9], 104%; in test [10], 102%.

With `COc1cnc2c(c1)C(=O)c1c-2n(CCCn2ccnc2)c(=O)c2cc(F)ccc12`, the growth in [1] is -25% (active); in test [2] it was -28.2% (active); in test [3], 5.92% (active); in [4] it was -30.4% (active); in test [5], -0.273% (active); in test [6], -22.5% (active). The growth was 4.03% (active) in test [7], -35.5% (active) in test [8], 15.5% in [9] and -3.87% (active) in test [10].

For `CC1CN(C2CCCCC2)C(=O)NC1=O` (stereo not given), the growth was 80.3% in [1]; 111% in [2]; 104% in test [3]; 105% in test [4]; 116% in test [5]; 107% in test [6]. The growth in [7] was 110%; in test [8], 111%; in test [9], 110%; in [10], 119%.

Turning to `CC(C)N(Cc1ccccc1)c1c(S)ssc1=S`, the growth in test [1] was 2.98% (active); in test [2] it was -65.4% (active); in test [3] it was 14.7%; in [4], 14.1%; in test [5], -2.68% (active); in [6], 11.7%. In addition, the growth was -39.4% (active) in test [7], 28.1% in test [8], 6.03% (active) in test [9] and 15.9% in test [10].

As to `CCOC(=O)C1=CCC(n2cc(C)c(=O)[nH]c2=O)O1` (stereo not given), the growth in test [1] was 94.8%; in test [2], 106%; in test [3], 97.9%; in test [4], 113%; in test [5] it was 105%; in test [6] it was 109%. Further, the growth was 86.3% in test [7], 108% in [8], 104% in test [9] and 101% in test [10].

Consider `Cc1cc2c(cc1C)[n+](Cc1ccc3ccccc3n1)cn2Cc1ccc2ccccc2n1`, for which the growth in test [1] was -20.2% (active); in test [2] it was -30.7% (active); in test [3], 6.48% (active); in [4] it was 23.6%; in test [5] it was 8.38% (active); in test [6], 0.95% (active). Also, the growth in [7] was -4.22% (active); in [8] it was 3.63% (active); in [9], 27.3%; in test [10], 96.4%.

Take `N#CC(C#N)C(C#N)C#N`: the growth is 109% in test [1]; 107% in test [2]; 97.4% in test [3]; 111% in test [4]; 98.6% in test [5]; 84% in [6]. Moreover, the growth was 112% in [7], 104% in test [8], 102% in [9] and 101% in test [10].

Regarding `COc1cc(C2CC(c3ccc(C)cc3)=NN2C=O)ccc1OCCN(C)C` (stereo not given), the growth in test [1] was 89.2%; in [2], 90.2%; in test [3], 92.6%; in test [4], 94.3%; in test [5], 97.9%; in test [6] it was 96.2%. The growth in test [7] is 101%; in test [8], 103%; in [9] it was 87.5%; in test [10] it was 90.9%.

As to `C=CCN(/C=C/CN(CC=C)CC=C)CC=C`, the growth was 85.3% in test [1]; 95.8% in [2]; 95.8% in test [3]; 104% in test [4]; 91.7% in [5]; 103% in test [6]. In addition, the growth in [7] is 96.3%; in [8], 105%; in test [9], 109%; in test [10], 107%.

As for `N#Cc1c(-c2ccccc2)cc(-c2ccccc2)n(CC(=O)O)c1=O`, the growth in test [1] is 25%; in [2], 50.4%; in test [3], 57.1%; in test [4], 94.4%; in test [5] it was 93%; in [6], 99.9%. For the same compound, the growth is 61.4% in test [7], 17.7% in [8], 51.6% in test [9] and 26.2% in test [10].

As for `COc1cnc2c(c1)C(=O)c1c-2n(CCCNC(C)C)c(=O)c2cc(F)ccc12`, the growth was -13.4% (active) in test [1]; -28.1% (active) in test [2]; -14.2% (active) in test [3]; -26.5% (active) in [4]; -0.201% (active) in test [5]; -33.3% (active) in [6]. In addition, the growth in [7] was -5.18% (active); in test [8], -30.2% (active); in test [9], 16%; in test [10] it was -16.1% (active).

With `O=C1C=CC(=O)N1c1ccccc1N1C(=O)C=CC1=O`, the growth in [1] was 92%; in test [2], 124%; in test [3], 107%; in [4] it was 93.4%; in test [5], 116%; in test [6], 103%. Moreover, the growth in [7] was 95.3%; in test [8], 103%; in test [9], 104%; in test [10], 119%.

`O=C(CSc1ncc(-c2ccccc2)n1-c1ccccc1)Nc1ccc(-c2nc3ccccc3s2)cc1`: the growth in test [1] was 73%; in test [2] it was 65.5%; in [3] it was 27.2%; in test [4], 82.5%; in [5], 52.5%; in [6], 116%. Also, the growth in test [7] is 73.4%; in [8], 95.4%; in test [9], 91.9%; in test [10] it was 61.2%.

With `O=C1CNc2cc(Cl)ccc2N1`, the growth was 94.7% in test [1]; 103% in test [2]; 99.7% in test [3]; 102% in [4]; 115% in test [5]; 106% in [6]. The growth was 103% in test [7], 108% in test [8], 97.4% in [9] and 108% in [10].

As to `C/C(=C\CCc1ccoc1)CC/C=C(\C)CCCN1CCOCC1`, the growth in test [1] was 21%; in [2], 20.8%; in test [3] it was 71.5%; in test [4], 63%; in [5], 58.3%; in test [6], 74.4%. Also, the growth in test [7] is 71.3%; in test [8] it was 51.8%; in [9], 69.9%; in test [10], 74.5%.

In the case of `CSc1nc2nc3c(nc2c(=O)n1C)C(=O)c1ccccc1C3=O`, the growth is 6.56% (active) in test [1]; -20.2% (active) in test [2]; -8.36% (active) in [3]; -91.7% (active) in test [4]; -53% (active) in [5]; -22.2% (active) in test [6]. Further, the growth was -53% (active) in [7], -63.8% (active) in test [8], -21.6% (active) in test [9] and -4.99% (active) in [10].

For `COc1cc(/C=C2\CN(C)CC3=C2Nc2nc(SC)[nH]c(=O)c2C3c2cc(OC)c(OC)c(OC)c2)cc(OC)c1OC` (stereo not given), the growth in [1] was -2.83% (active); in test [2], 8.36% (active); in test [3], 1.09% (active); in test [4], 101%; in test [5] it was 75.9%; in [6] it was 87.9%. Besides, the growth was 30.8% in test [7], 15.7% in test [8], 36.3% in test [9] and -7.05% (active) in test [10].

In the case of `COc1ccc2ncccc2c1Cc1c(OC)ccc2ncccc12`, the growth in test [1] is 25.7%; in test [2], 69.2%; in test [3], 87.3%; in test [4], 91.4%; in [5], 83.3%; in test [6] it was 83.6%. Also, the growth in test [7] is 64.1%; in test [8] it was 72.9%; in test [9] it was 72.6%; in test [10] it was 40.8%.

As for `COc1ccc(C2CC(c3ccc(Nc4ccnc5cc(Cl)ccc45)cc3)=NN2C(C)=O)cc1` (stereo not given), the growth is -9.45% (active) in test [1]; 33.8% in test [2]; 72.8% in test [3]; 94.2% in [4]; 59% in test [5]; 101% in [6]. Also, the growth in [7] is 74.4%; in test [8], 64.2%; in test [9], 62.7%; in test [10] it was 67.7%.

These data come from PubChem BioAssay (NCI).
